# Most compounds without a hit are left out; they make up all but 3.1% or so of the library.
# Statin myotox sup = suppressors of simvastatin-induced myotoxicity in C2C12 myotubes; ATP luminescence, 48 h; scaled: DMSO 0, geranylgeraniol control 100; rescue of ATP level, % at 7.49 µM; 330,000 compounds, 0.78% hits;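 active = mean ATP rescue above about 67%, or every replicate alone reaching that limit, limit read from the data, passing the limit was not always enough; inconclusive = no clear call, values can overlap the other calls; inactive = mean under the limit and some replicate under it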;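 also: myotubes were challenged with 10 µM simvastatin during compound exposure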
# MITF TRPM1 HTS = activators of MITF-driven TRPM1 promoter activity in SK-MEL-5 cells; SK-MEL-5 TRPM1-promoter luciferase, 24 h; % of positive control, neutral wells = 0; AID 588334; activation, % at 12.5 µM; 300,000 compounds, 0.75% hits;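 active = mean activation of at least 80% with every replicate also reaching 80%; inconclusive = mean reaches 80% but some replicate falls short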;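 also: 0% = neutral control wells and 100% = parthenolide positive control wells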
# esBAF inh = inhibitors of esBAF chromatin remodeling in mouse ES cells; Bmi1-luciferase knock-in reporter, 24 h; 100% = twice the neutral-well signal; reporter increase, % at 12.5 µM; 350,000 compounds, 2% hits; AID 602393; in the data active = activation above about 40%; inconclusive = no clear call, values can overlap the other calls;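 also: 0% = median of the plate's neutral control wells and 100% = double that signal; a rise in the Bmi1 reporter signal indicates esBAF inhibition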
# Rtt109 HAT inh = blocks Candida albicans Rtt109/Vps75 acetyltransferase activity. Q5AAJ8. purified Rtt109/Vps75, ThioGlo CoA-SH fluorescence, 4 h. inhibition, % at 34.9 µM. 330,000 compounds, 0.16% hits;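 active = inhibition of at least 50% in every replicate; inconclusive = best replicate reaches 50% inhibition but some replicates fall short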
# Target sequence (Q5AAJ8 whole entry, looked up): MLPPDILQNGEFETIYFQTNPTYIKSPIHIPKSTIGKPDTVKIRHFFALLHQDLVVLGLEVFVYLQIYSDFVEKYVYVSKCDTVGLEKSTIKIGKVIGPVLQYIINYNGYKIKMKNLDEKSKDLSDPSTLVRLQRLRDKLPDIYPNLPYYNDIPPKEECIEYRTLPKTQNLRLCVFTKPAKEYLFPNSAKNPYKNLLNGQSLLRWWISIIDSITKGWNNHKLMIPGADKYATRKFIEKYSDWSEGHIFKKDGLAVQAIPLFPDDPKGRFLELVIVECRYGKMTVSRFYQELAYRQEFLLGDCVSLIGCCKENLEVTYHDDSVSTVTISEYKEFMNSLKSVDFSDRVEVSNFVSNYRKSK
# Wnt act = activators of Wnt/beta-catenin signaling; activation, % at 9.35 µM; Wnt/beta-catenin reporter cell assay, activator, plate reader; 300,000 compounds, 1.2% hits; in the data active = activation above about 30%, passing the limit was not always enough; inconclusive = no clear call, values can overlap the other calls;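 also: 0% = neutral control wells and 100% = positive control wells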
# * = called active by the depositor; i = inactive; u = inconclusive; x = not tested or not shown.
SMILES,Statin myotox sup,MITF TRPM1 HTS,esBAF inh,Rtt109 HAT inh,Wnt act
CN(C)CC#Cc1ccc([C@H]2[C@H](CO)N3CCCCN(C(=O)Nc4ccccc4F)C[C@@H]23)cc1,9,x,-2,x,x
C[C@H]1CN([C@@H](C)CO)S(=O)(=O)c2ccc(C3=CCCCC3)cc2O[C@H]1CN(C)C(=O)C1CCOCC1,45,x,1,x,x
CC(C)NC(=O)N[C@@H]1CC[C@H](CCNC(=O)C2CCC2)O[C@H]1CO,0,x,5,x,x
COc1ccccc1NC(=O)N(C)C[C@@H]1Oc2ncc(C#CC(C)C)cc2C(=O)N([C@@H](C)CO)C[C@H]1C,-5,x,3,x,x
Cc1ccc(Cc2c(-c3ccc(F)cc3)nc3cc(C)ccn23)cc1,23,x,44*,x,16
C=CCn1cnc2c(nnn2-c2ccc(OC)c(OC)c2)c1=O,x,4,x,-16,-3
CC1CCN(c2nc(-c3cccnc3)nc3scc(-c4ccccc4)c23)CC1,x,-3,x,-2,1
CN(c1ccccc1)S(=O)(=O)c1ccc(NC(=O)c2ccc(-c3ccccc3)cc2)cc1,-11,-11,2,-14,-1
COc1ccc(NC(=O)N(C)C[C@H]2Oc3c(NC(=O)c4cnccn4)cccc3C(=O)N([C@@H](C)CO)C[C@H]2C)cc1,11,x,-5,x,x
O=C(O)C(=O)/C(=C\c1ccsc1)c1ccc2ccccc2n1,16,-5,56*,50,27
CO[C@@H]1CN(C)C(=O)c2ccc(NS(=O)(=O)c3cccc(F)c3)cc2OC[C@H](C)NC[C@@H]1C,-24,x,1,x,x
Cc1noc(C)c1NC(=O)Nc1ccc2c(c1)CC(=O)N([C@H](C)CO)C[C@H](C)[C@@H](CN(C)C(=O)Nc1cccc3ccccc13)O2,20,x,9,x,x
C[C@@H]1CN([C@H](C)CO)C(=O)c2cc(-c3ccc(F)cc3)cnc2O[C@@H]1CN(C)C(=O)NC1CCCC1,9,x,9,x,x
O=C(C1CCCCC1)N1C[C@H]2[C@@H](c3ccccc31)[C@H](CO)N2CC1CCOCC1,2,x,2,x,x
Nc1nonc1-n1nnc(C(=O)N/N=C/c2cccc(Cl)c2)c1-c1cccs1,72*,3,3,17,-1
COc1cccc(C(=O)NC(=S)Nc2ccc(N(C)C)cc2)c1,-14,u,61*,7,17
COc1ccc(Cc2nc3ccc(C(=O)N(C)CCn4ccnc4)cc3o2)cc1OC,-2,9,48*,-4,20
COc1ccc(-c2ccc3oc(-c4ccsc4)cc3c2)cc1,8,43,64*,-11,28
O=C(COc1ccccc1F)NNC(=O)c1ccc2c(=O)n3c(nc2c1)CCC3,-1,-12,-3,-1,0
C#CCOCCOCCOCCNc1nc(N2CCN(C(=O)C([C@@H](C)O)n3cc([C@@H](N)CCCCN)nn3)CC2)nc(N2CCN(C(=O)C([C@@H](C)O)n3cc([C@@H](N)CCCCN)nn3)CC2)n1 (stereo not given in full),3,-2,-1,73*,-6
Cc1ccc(O)c(-c2cc(C(=O)Nc3cccnc3)[nH]n2)c1,-22,215*,87*,-1,60*
Cc1cccc(C(=O)NCCc2ccccc2)c1,1,105*,2,0,u
O=C1C(=O)N(CCN2CCOCC2)C(c2ccccn2)/C1=C(/O)c1ccc(F)cc1 (stereo not given),x,-3,x,-1,1
COc1cccc(N2C(=O)/C(=C\c3cccs3)NC2=S)c1,6,15,43*,4,12
CCCC(=O)Nc1ccc(C#Cc2ccccc2)cc1,-4,96*,54*,-2,38*
SMILES,Statin myotox sup,MITF TRPM1 HTS,esBAF inh,Rtt109 HAT inh,Wnt act
COCCn1c(N)c(C(=O)NCC2CCCO2)c2nc3ccccc3nc21 (stereo not given),x,6,x,i,-4
N/C(=N\N=C\c1ccc(Br)o1)c1nonc1N,x,118*,x,-5,23
COc1ccc(-n2nnc3c(=O)n(CC(=O)N4CCCc5ccccc54)cnc32)cc1,-22,x,-8,-6,-5
CCC(=O)Nc1cc(C)c(OC)c(C)c1,x,-4,x,52*,0
O=C(/C=C/c1ccc(F)cc1)N1CCc2ccccc2C1,7,50,48*,12,9
Cc1ccc(C2CC2c2n[nH]c(=S)n2-c2ccc(C)cc2)cc1 (stereo not given),118*,-7,2,16,-2
